Test results from PubChem BioAssay (NCI).
The panel holds about 79,000 compounds, 15% with a hit somewhere; the sample as a whole holds those more often. A number with no mark means an inactive call. Active and inactive are the calls of the source. Rule as the data show it: active = growth inhibition above about 70%; inactive = the rest.

How the values were obtained:
[1] = NCI Yeast Anticancer Drug Screen. Data for the rad50 strain (AID 155);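 also: 0% = growth of vehicle-only cultures of the same strain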; settings: S. cerevisiae rad50 strain growth inhibition, hits give high values
Procedure, shortened: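 Inhibition values express reduced yeast growth in compound-treated cultures relative to vehicle-treated controls.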

[2] = NCI Yeast Anticancer Drug Screen. Data for the mec2-1 strain (AID 157); settings: S. cerevisiae mec2-1 strain, hits give high values
Procedure, shortened: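 Vehicle-treated cultures served as reference for growth inhibition of compound-exposed mec2-1 yeast.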

[3] = NCI Yeast Anticancer Drug Screen. Data for the sgs1 mgt1 strain (AID 161);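 also: 0% = growth of cultures given vehicle only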; settings: S. cerevisiae sgs1 mgt1 strain, hits give high values
Procedure, shortened: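 Test agents were incubated with a DNA-repair-mutant yeast strain. Growth was then read and compared against vehicle-treated controls.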

[4] = NCI Yeast Anticancer Drug Screen. Data for the cln2 rad14 strain (AID 165);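 also: 0% = growth equal to vehicle treated cultures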; settings: S. cerevisiae cln2 rad14 strain, hits give high values
Procedure, shortened: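 Each compound was tested on cln2 rad14 yeast. Inhibition of growth was calculated against vehicle-exposed controls.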

[5] = NCI Yeast Anticancer Drug Screen. Data for the bub3 strain (AID 167); settings: S. cerevisiae bub3 mutant strain, hits give high values
Procedure, shortened: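 Steps: expose the mutant yeast strain to compound; grow alongside vehicle-treated cultures; measure growth; express inhibition against the vehicle cultures.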

[6] = NCI Yeast Anticancer Drug Screen. Data for the mlh1 rad18 strain (AID 175); settings: S. cerevisiae mlh1 rad18 strain growth inhibition, hits give high values
Procedure, shortened: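 Vehicle-treated cultures served as the reference for growth inhibition in a yeast strain carrying DNA damage repair alterations exposed to each compound.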

[7] = at 5.0 µM (retest, dose inferred, filed as 0.5)
[8] = at 50.0 µM (retest, dose inferred, filed as 5.0)

For `CCCCCCCNC(=O)CI`, the growth inhibition [1, 7] was 42%, the growth inhibition [1, 8] was 99% (active) and the growth inhibition [2, 7] was 13%. The growth inhibition [2, 8] was 100% (active), the growth inhibition [3, 7] was 33% and the growth inhibition [3, 8] was 100% (active). For the same compound, the growth inhibition [4, 7] was 9%, the growth inhibition [4, 8] was 94% (active) and the growth inhibition [5, 7] was 52%. The growth inhibition [5, 8] was 100% (active), the growth inhibition [6, 7] was 23% and the growth inhibition [6, 8] was 99% (active).
In the case of `CC/C(=C\c1ccccc1)[N+](=O)[O-]`, the growth inhibition [1, 7] is reported as 64%, the growth inhibition [1, 8] is reported as 99% (active) and the growth inhibition [2, 7] is reported as 11%. For the same compound, the growth inhibition [2, 8] was 100% (active), the growth inhibition [3, 7] was 25% and the growth inhibition [3, 8] was 100% (active). For the same compound, the growth inhibition [4, 7] was 14%, the growth inhibition [4, 8] was 99% (active) and the growth inhibition [5, 7] was 28%. For the same compound, the growth inhibition [5, 8] was 100% (active), the growth inhibition [6, 7] was -13% and the growth inhibition [6, 8] was 98% (active).
In the case of `CC1CCN(C(CC(=O)c2ccccc2)C(=O)c2ccccc2)CC1` (configuration not stated), the growth inhibition [1, 7] is reported as 20%, the growth inhibition [1, 8] is reported as 99% (active) and the growth inhibition [2, 7] is reported as 7%. For the same compound, the growth inhibition [2, 8] was 100% (active), the growth inhibition [3, 7] was 21% and the growth inhibition [3, 8] was 99% (active). For the same compound, the growth inhibition [4, 7] was 9%, the growth inhibition [4, 8] was 99% (active) and the growth inhibition [5, 7] was 13%. For the same compound, the growth inhibition [5, 8] was 100% (active), the growth inhibition [6, 7] was -2% and the growth inhibition [6, 8] was 98% (active).
In the case of `C1CC[N-]CC1.C1CC[N-]CC1.N#C[S-].N#C[S-].[Cd]`, the growth inhibition [1, 7] is reported as 33%, the growth inhibition [1, 8] is reported as 86% (active) and the growth inhibition [2, 7] is reported as 18%. The growth inhibition [2, 8] was 69%, the growth inhibition [3, 7] was 15% and the growth inhibition [3, 8] was 81% (active). The growth inhibition [4, 7] was 11%, the growth inhibition [4, 8] was 57% and the growth inhibition [5, 7] was 10%. For the same compound, the growth inhibition [5, 8] was 73% (active), the growth inhibition [6, 7] was -4% and the growth inhibition [6, 8] was 66%.
In the case of `C[C](=O)[Hg][O]c1ccc(N=Cc2ccccc2O)cc1`, the growth inhibition [1, 7] is reported as 99% (active), the growth inhibition [1, 8] is reported as 99% (active) and the growth inhibition [2, 7] is reported as 100% (active). The growth inhibition [2, 8] was 100% (active), the growth inhibition [3, 7] was 100% (active) and the growth inhibition [3, 8] was 100% (active). The growth inhibition [4, 7] was 99% (active), the growth inhibition [4, 8] was 99% (active) and the growth inhibition [5, 7] was 100% (active). For the same compound, the growth inhibition [5, 8] was 99% (active), the growth inhibition [6, 7] was 99% (active) and the growth inhibition [6, 8] was 99% (active).
With `O=[N+]([O-])/C=C/c1ccc([N+](=O)[O-])cc1` the growth inhibition [1, 7] was 96% (active), the growth inhibition [1, 8] was 99% (active) and the growth inhibition [2, 7] was 81% (active). The growth inhibition [2, 8] was 100% (active), the growth inhibition [3, 7] was 99% (active) and the growth inhibition [3, 8] was 100% (active). For the same compound, the growth inhibition [4, 7] was 31%, the growth inhibition [4, 8] was 99% (active) and the growth inhibition [5, 7] was 94% (active). The growth inhibition [5, 8] was 100% (active), the growth inhibition [6, 7] was 15% and the growth inhibition [6, 8] was 99% (active).
In the case of `[Cl][Sn]([c]1ccccc1)([c]1ccccc1)[c]1ccccc1`, the growth inhibition [1, 7] is reported as 99% (active), the growth inhibition [1, 8] is reported as 98% (active) and the growth inhibition [2, 7] is reported as 99% (active). The growth inhibition [2, 8] was 99% (active), the growth inhibition [3, 7] was 100% (active) and the growth inhibition [3, 8] was 99% (active). The growth inhibition [4, 7] was 99% (active), the growth inhibition [4, 8] was 99% (active) and the growth inhibition [5, 7] was 100% (active). The growth inhibition [5, 8] was 99% (active), the growth inhibition [6, 7] was 99% (active) and the growth inhibition [6, 8] was 98% (active).
In the case of `CC/C(=C\c1ccc(Cl)c(Cl)c1)[N+](=O)[O-]`, the growth inhibition [1, 7] is reported as 97% (active), the growth inhibition [1, 8] is reported as 99% (active) and the growth inhibition [2, 7] is reported as 52%. For the same compound, the growth inhibition [2, 8] was 100% (active), the growth inhibition [3, 7] was 99% (active) and the growth inhibition [3, 8] was 100% (active). For the same compound, the growth inhibition [4, 7] was 13%, the growth inhibition [4, 8] was 99% (active) and the growth inhibition [5, 7] was 60%. The growth inhibition [5, 8] was 99% (active), the growth inhibition [6, 7] was 14% and the growth inhibition [6, 8] was 99% (active).
Compound `CCCC(=O)O.CCCC(=O)O.CCCC(=O)O.CCCC(=O)O.[Rh].[Rh]` has a growth inhibition [1, 7] of 25%, a growth inhibition [1, 8] of 44% and a growth inhibition ([1]; at 50.0 µM) of 22%. It also gave a growth inhibition [3, 7] of 28%, a growth inhibition [3, 8] of 59% and a growth inhibition ([3]; at 50.0 µM) of 30.1%. It also gave a growth inhibition [5, 7] of 37%, a growth inhibition [5, 8] of 64% and a growth inhibition ([5]; at 50.0 µM) of 33.7%.
In the case of `O=C1C(C(Nc2ccccc2)c2ccccc2)=C([O-])c2ccccc21.O=C1C(C(Nc2ccccc2)c2ccccc2)=C([O-])c2ccccc21.[Co+2]` (configuration not stated), the growth inhibition [1, 7] is reported as 66%, the growth inhibition [1, 8] is reported as 61% and the growth inhibition ([1]; at 50.0 µM) is reported as 73.7% (active). For the same compound, the growth inhibition [3, 7] was 42%, the growth inhibition [3, 8] was 51% and the growth inhibition ([3]; at 50.0 µM) was 73% (active). It also gave a growth inhibition [4, 7] of 41%, a growth inhibition [4, 8] of 40% and a growth inhibition ([4]; at 50.0 µM) of 35%. The growth inhibition [5, 7] was 56%, the growth inhibition [5, 8] was 54% and the growth inhibition ([5]; at 50.0 µM) was 77.4% (active). The growth inhibition [6, 7] was 45%, the growth inhibition [6, 8] was 64% and the growth inhibition ([6]; at 50.0 µM) was 65.5%.
With `CN(Cc1ccccc1)CC(O)c1cccc(I)c1` (configuration not stated) the growth inhibition [1, 7] was -3%, the growth inhibition [1, 8] was 18% and the growth inhibition ([1]; at 50.0 µM) was 49.5%. For the same compound, the growth inhibition [3, 7] was -2%, the growth inhibition [3, 8] was 36% and the growth inhibition ([3]; at 50.0 µM) was 51.6%. For the same compound, the growth inhibition [4, 7] was 1%, the growth inhibition [4, 8] was 11% and the growth inhibition ([4]; at 50.0 µM) was 31.6%. For the same compound, the growth inhibition [5, 7] was 0%, the growth inhibition [5, 8] was 35% and the growth inhibition ([5]; at 50.0 µM) was 56.2%. It also gave a growth inhibition [6, 7] of -4%, a growth inhibition [6, 8] of 24% and a growth inhibition ([6]; at 50.0 µM) of 27.2%.
For `CCC(CC)COC(=O)CI`, the growth inhibition [1, 7] was 33%, the growth inhibition [1, 8] was 97% (active) and the growth inhibition [2, 7] was 19%. The growth inhibition [2, 8] was 79% (active), the growth inhibition [3, 7] was 28% and the growth inhibition [3, 8] was 99% (active). It also gave a growth inhibition [4, 7] of 15%, a growth inhibition [4, 8] of 40% and a growth inhibition [5, 7] of 50%. For the same compound, the growth inhibition [5, 8] was 86% (active), the growth inhibition [6, 7] was -20% and the growth inhibition [6, 8] was 87% (active).
For `CCC(=O)O.[Ag]`, the growth inhibition [1, 7] was 98% (active), the growth inhibition [1, 8] was 98% (active) and the growth inhibition ([1]; at 50.0 µM) was 91.2% (active). For the same compound, the growth inhibition [3, 7] was 99% (active), the growth inhibition [3, 8] was 98% (active) and the growth inhibition ([3]; at 50.0 µM) was 91.6% (active). For the same compound, the growth inhibition [4, 7] was 98% (active), the growth inhibition [4, 8] was 97% (active) and the growth inhibition ([4]; at 50.0 µM) was 90.3% (active). For the same compound, the growth inhibition [5, 7] was 99% (active), the growth inhibition [5, 8] was 97% (active) and the growth inhibition ([5]; at 50.0 µM) was 91% (active). For the same compound, the growth inhibition [6, 7] was 99% (active), the growth inhibition [6, 8] was 97% (active) and the growth inhibition ([6]; at 50.0 µM) was 90.3% (active).
